Laboratory results published in PubChem BioAssay.
Where “and” joins values, the source holds several entries; their conditions need not be identical. Identical values can stand only once. The source holds several records for some structures; these can differ, active in one and inactive in another. Calls of active or inactive are those of the source. Unless noted, no stated cut-off is given here; in the data, active means inhibition above about 80%; inactive means the rest.

Legend:
[1] = LFS_MB_P medulloblastoma growth inhibition, cell-based, chromothripsis tumors, cisplatin or BGB combos (AID 1671449); settings: LFS_MB_P medulloblastoma cells;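 further: cells exposed for 96 hours; 0% = vehicle DMSO and 100% = killing by high DMSO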
[2] = HDN33 neuroblastoma growth inhibition, cell-based, chromothripsis tumors, cisplatin or BGB combos (AID 1671450); settings: HDN33 neuroblastoma cells, stronger effect = higher value;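 further: cells exposed to compound for four days; 0% = vehicle DMSO and 100% = cell killing by high DMSO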
[3] = ICB984 medulloblastoma cell growth inhibition, synergistic combos for chromothripsis tumors, cisplatin or BGB combos (AID 1671451; call rule not given here;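 further: cells exposed for 96 hours before readout; 0% = vehicle DMSO and 100% = killing by high DMSO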); settings: ICB984 medulloblastoma cells, drug combinations, stronger effect = higher value
[4] = LFS_MB_1R medulloblastoma cell growth inhibition, synergistic combos for chromothripsis tumors, cisplatin or BGB combos (AID 1671452); settings: LFS_MB_1R medulloblastoma cells, stronger effect = higher value;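 further: cells exposed for 96 hours before readout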
[5] = HTB85 osteosarcoma cell growth inhibition, synergistic combos for chromothripsis tumors, BGB or cisplatin IC20 combos (AID 1671453); settings: HTB85 osteosarcoma cells, drug combinations, stronger effect = higher value;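 further: cells exposed for 96 hours before readout; 0% = vehicle DMSO and 100% = high DMSO killing control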
[6] = CRL2098 osteosarcoma cell growth inhibition, synergistic combos for chromothripsis tumors, BGB or cisplatin IC20 combos (AID 1671454); settings: CRL2098 osteosarcoma cells, drug combinations, stronger effect = higher value;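 further: cells exposed for 96 h before readout; 0% = vehicle DMSO and 100% = killing by high DMSO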
[7] = HD-MB03 medulloblastoma cell growth inhibition, synergistic combos for chromothripsis tumors, BGB or cisplatin IC20 combos (AID 1671455; in the data active means inhibition above about 83%;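 further: 0% = vehicle DMSO and 100% = high DMSO as cytotoxic control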); settings: HD-MB03 medulloblastoma cells, stronger effect = higher value
[8] = UWB1.289 ovarian carcinoma cell growth inhibition, synergistic combos for chromothripsis tumors, BGB or cisplatin combos (AID 1671456); settings: UWB1.289 ovarian carcinoma cells, stronger effect = higher value;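 further: cells exposed to compound for four days; 0% = vehicle DMSO and 100% = killing by high DMSO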
[9] = LFS_MB_2R medulloblastoma cell growth inhibition, synergistic combos for chromothripsis tumors, cisplatin combos (AID 1671457); settings: LFS_MB_2R medulloblastoma cells, stronger effect = higher value;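 further: cells exposed to compound for four days before readout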
[10] = MDA-MB-436 breast carcinoma cell growth inhibition, synergistic combos for chromothripsis tumors, BGB or cisplatin combos (AID 1671458; call rule not given here;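 further: cells exposed for 96 hours; 0% = vehicle DMSO and 100% = killing by high DMSO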); settings: MDA-MB-436 breast carcinoma growth inhibition, drug combinations, stronger effect = higher value
[11] = UWB1.289_BRCA1 ovarian cancer growth, cell-based, BGB or cisplatin combinations (AID 1671459); settings: UWB1.289 BRCA1 ovarian carcinoma, drug combinations, stronger effect = higher value
[12] = human astrocyte viability loss, single and combined drugs, cytotoxicity control for chromothriptic childhood tumor combination screen, cell-based, BGB or cisplatin IC20 combos (AID 1671460); settings: Human astrocytes, drug combinations, stronger effect = higher value;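 further: cells exposed to compounds for 96 hours before viability readout; 0% = vehicle and 100% = killing control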
[13] = growth inhibition of BT084 medulloblastoma cells, cell-based, ICGC_MB145, cisplatin and BGB IC40 combos (AID 1671461); settings: drug combinations, stronger effect = higher value;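 further: cells exposed to drugs for 96 hours; 0% = vehicle DMSO and 100% = high DMSO full killing control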
[14] = growth inhibition of RCMB18 medulloblastoma cells, cell-based, cisplatin and BGB IC40 combos (AID 1671462); settings: stronger effect = higher value;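 further: cells exposed to compound for four days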
[15] = growth inhibition of CRL1545 osteosarcoma cells, cell-based, cisplatin and BGB IC20 combos (AID 1671464); settings: stronger effect = higher value;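 further: cells exposed to compound for 96 hours before readout; 0% = vehicle DMSO and 100% = high DMSO killing control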
[16] = at 0.5 µM, stronger effect = higher value
[17] = measured here: combination with BGB IC20, at 0.005 µM
[18] = measured here: combination with BGB IC40, at 0.005 µM
[19] = measured here: combination with BGB IC40, at 0.05 µM
[20] = measured here: combination with cisplatin, at 0.5 µM, stronger effect = higher value
[21] = measured here: combination with cisplatin, at 5 µM, stronger effect = higher value
[22] = measured here: with BGB IC20 combination, at 0.5 µM
[23] = measured here: with cisplatin IC20 combination, at 0.5 µM
[24] = measured here: 5 uM single agent, at 5 µM
[25] = measured here: combination with cisplatin, at 0.5 µM
[26] = measured here: combination with cisplatin, at 5 µM
[27] = measured here: with BGB IC20, at 0.5 µM
[28] = measured here: with BGB IC20, at 5 µM
[29] = measured here: with cisplatin IC20, at 0.5 µM
[30] = measured here: with cisplatin IC20, at 5 µM
[31] = measured here: combination with BGB at IC20, at 0.5 µM
[32] = measured here: combination with cisplatin at IC20, at 0.5 µM
[33] = measured here: combo with BGB at IC20, at 0.5 µM
[34] = measured here: combo with cisplatin at IC20, at 0.5 µM
[35] = measured here: inhibition with BGB combination, at 0.05 µM
[36] = measured here: inhibition with cisplatin combination, at 0.05 µM
[37] = measured here: BGB combination, at 0.5 µM
[38] = measured here: BGB combination, at 5 µM
[39] = measured here: cisplatin combination, at 0.5 µM
[40] = measured here: cisplatin combination, at 5 µM
[41] = BGB combination, concentration series, at 5 µM
[42] = cisplatin combination, concentration series, at 5 µM
[43] = measured here: combo with BGB IC20, at 0.5 µM
[44] = measured here: combo with cisplatin IC20, at 0.5 µM
[45] = cisplatin combination, at 0.5 µM
[46] = measured here: BGB IC40 combination 0.05 uM, at 0.05 µM
[47] = measured here: BGB IC40 combination, at 0.05 µM

C[C@H](NC(=O)c1ccccc1N=Cc1c(O)ccc2ccccc12)c1ccccc1
inhibition [1, 16]: -32.5% (inactive) | inhibition [1, 17]: -24.4% | inhibition [1, 18]: -29.4% | inhibition [1, 19]: -11% | inhibition [1, 20]: -57.7% | inhibition [1, 21]: -10% | inhibition ([2]; BGB combo, at 5 µM): -7.69% | inhibition ([2]; at 0.5 µM): 1.7% (inactive) | inhibition ([2]; cisplatin combo, at 5 µM): -4.45% | inhibition [2, 22]: -2.8% | inhibition [2, 23]: -1.48% | inhibition ([2]; single agent, at 5 µM): 7.54% | inhibition ([3]; BGB IC20 combo, at 0.005 µM): 1.67% | inhibition ([3]; BGB IC40 combo, at 0.005 µM): -1.06% | inhibition ([3]; BGB IC40 combo, at 0.05 µM): 7.65% | inhibition ([3]; at 0.5 µM): -7.38% (inactive) | inhibition ([3]; cisplatin combo, at 0.05 µM): 3.01% | inhibition ([3]; cisplatin combo, at 0.5 µM): -7.71% | inhibition ([3]; cisplatin combo, at 5 µM): -12.4% | inhibition [3, 24]: 5.4% | inhibition ([4]; at 0.5 µM): -6.38% (inactive) | inhibition [4, 19]: -9.7% | inhibition [4, 25]: -2.62% | inhibition [4, 26]: 12.2% | inhibition ([5]; at 0.5 µM): 1.08% (inactive) | inhibition [5, 27]: 5.46% | inhibition [5, 28]: 7.19% | inhibition [5, 29]: -9.86% | inhibition [5, 30]: -2.37% | inhibition ([5]; single agent, at 5 µM): 12.6% | inhibition ([6]; at 0.5 µM): 5.5% (inactive) | inhibition [6, 31]: -35.4% | inhibition [6, 32]: 58.3% | inhibition ([7]; at 0.5 µM): 6.83% (inactive) | inhibition [7, 33]: 11.2% | inhibition [7, 34]: 5.12% | inhibition ([8]; at 0.5 µM): 17.4% (inactive) | inhibition [8, 35]: 3.84% | inhibition [8, 36]: 5.13% | inhibition ([9]; at 0.5 µM): -0.99% (inactive) | inhibition [9, 25]: 5.16% | inhibition [9, 26]: 4.48% | inhibition ([10]; at 0.5 µM): -1.91% (inactive) | inhibition [10, 37]: -7.38% | inhibition [10, 38]: -1.84% | inhibition [10, 39]: -10.5% | inhibition [10, 40]: -4.49% | inhibition [11, 41]: -2.68% | inhibition ([11]; at 0.5 µM): 1.55% (inactive) | inhibition [11, 42]: 4.86% | inhibition ([12]; at 0.5 µM): 3.33% (inactive) | inhibition [12, 43]: 4.85% | inhibition [12, 44]: -2.44% | inhibition ([13]; at 0.5 µM): -3.76% (inactive) | inhibition [13, 45]: 0.659% | inhibition ([13]; cisplatin combination, at 5 µM): -186% | inhibition [13, 46]: 5.69% | inhibition ([13]; single agent, at 5 µM): -0.461% | inhibition ([14]; at 0.5 µM): -3.35% (inactive) | inhibition ([14]; cisplatin combo, at 5 µM): -10.8% | inhibition [14, 47]: -9.58% | inhibition [14, 25]: -13.6% | inhibition ([14]; single agent, at 5 µM): 3.49% | inhibition ([15]; at 0.5 µM): -10.6% (inactive) | inhibition [15, 22]: -16.9% | inhibition [15, 23]: -9.19% | inhibition ([15]; single agent, at 0.05 µM): -20.9% | inhibition ([15]; single agent, at 5 µM): -71%

CCC1(O)C(=O)OCc2c1cc1n(c2=O)Cc2cc3c(CN(C)C)c(O)ccc3nc2-1 (stereo unspecified)
inhibition [1, 16]: -7.42% (inactive) and 3.72% (inactive) and -2.55% (inactive) | inhibition [1, 17]: -2.96% and 0.821% and -23.7% | inhibition [1, 18]: -28.9% and -14.4% and -12.5% | inhibition [1, 19]: -8.3% and -3.25% and -7.46% | inhibition [1, 20]: 36.9% and 49.4% and -21.3% | inhibition [1, 21]: 93.3% and 91.7% and 75.9% | inhibition ([2]; BGB combo, at 5 µM): 96.4% and 97.1% and 98.1% | inhibition ([2]; at 0.5 µM): 83.1% (active) and 85.8% (active) and 82.9% (active) | inhibition ([2]; cisplatin combo, at 5 µM): 97.1% and 98% and 96.8% | inhibition [2, 22]: 87% and 85.5% and 88% | inhibition [2, 23]: 75.5% and 82.8% and 74.8% | inhibition ([2]; single agent, at 5 µM): 95.8% and 96% and 97% | inhibition ([3]; BGB IC20 combo, at 0.005 µM): 1.19% and -8.91% and -7.41% | inhibition ([3]; BGB IC40 combo, at 0.005 µM): -10.3% and 15% and 31.5% | inhibition ([3]; BGB IC40 combo, at 0.05 µM): 86.5% and 95.6% and 93.6% | inhibition ([3]; at 0.5 µM): -27.8% (inactive) and -43.8% (inactive) and -21.6% (inactive) | inhibition ([3]; cisplatin combo, at 0.05 µM): 86% and 95.5% and 93.6% | inhibition ([3]; cisplatin combo, at 0.5 µM): -32.3% and -49.7% and -34.5% | inhibition ([3]; cisplatin combo, at 5 µM): -21.2% and -33.4% and -10.9% | inhibition [3, 24]: -12.3% and -23.2% and -4.56% | inhibition ([4]; at 0.5 µM): 47.7% (inactive) and 43.3% (inactive) and 58.9% (inactive) | inhibition [4, 19]: 10.2% and -20.8% and 4.16% | inhibition [4, 25]: 82.2% and 88% and 73.7% | inhibition [4, 26]: 88.7% and 77.4% and 94.2% | inhibition ([5]; at 0.5 µM): 96.9% (active) and 98% (active) and 97.5% (active) | inhibition [5, 27]: 96.8% and 97.1% | inhibition [5, 28]: 97.9% and 97.6% and 98.3% | inhibition [5, 29]: 95.9% and 98.1% and 97.3% | inhibition [5, 30]: 99.6% and 99.8% | inhibition ([5]; single agent, at 5 µM): 99.8% | inhibition ([6]; at 0.5 µM): 65.1% (inactive) and 60.8% (inactive) and 61.1% (inactive) | inhibition [6, 31]: 71% and 76.8% and 68.6% | inhibition [6, 32]: 64.4% and 48.3% | inhibition ([7]; at 0.5 µM): 98% (active) and 98.7% (active) and 97.9% (active) | inhibition [7, 33]: 98% and 98.7% and 98.4% | inhibition [7, 34]: 97.6% and 98.6% and 97.2% | inhibition ([8]; at 0.5 µM): 77% (inactive) and 79.8% (inactive) and 77.4% (inactive) | inhibition [8, 35]: 19.5% and 12.5% and 11.3% | inhibition [8, 36]: 13.4% and 13.9% and 19.4% | inhibition ([9]; at 0.5 µM): -1.34% (inactive) and 9.72% (inactive) and -3.02% (inactive) | inhibition [9, 25]: 29.4% and 18.3% and 22.7% | inhibition [9, 26]: 72.5% and 69.7% and 68.5% | inhibition ([10]; at 0.5 µM): 69.2% (inactive) and 68.2% (inactive) and 67.8% (inactive) | inhibition [10, 37]: 61.3% and 61.9% and 60.6% | inhibition [10, 38]: 65.7% and 71.1% and 67.8% | inhibition [10, 39]: 72.6% and 68.5% and 65.5% | inhibition [10, 40]: 82% and 77.6% and 79.6% | inhibition [11, 41]: 103% and 101% and 96.7% | inhibition ([11]; at 0.5 µM): 82.6% (active) and 85.9% (active) and 82.4% (active) | inhibition [11, 42]: 113% and 107% and 110% | inhibition ([12]; at 0.5 µM): 64.5% (inactive) and 68.3% (inactive) and 55.5% (inactive) | inhibition [12, 43]: 69.2% and 71.9% and 60.5% | inhibition [12, 44]: 49.5% and 56.1% and 33.1% | inhibition ([13]; at 0.5 µM): 1.98% (inactive) and 4.12% (inactive) and -13.3% (inactive) | inhibition [13, 45]: 37.8% and 38.2% and 36.1% | inhibition ([13]; cisplatin combination, at 5 µM): 37.9% and 28.6% and 20.5% | inhibition [13, 46]: -16.5% and -30.7% and -23.7% | inhibition ([13]; single agent, at 5 µM): -16% and -5.69% and -15.3% | inhibition ([14]; at 0.5 µM): 11.7% (inactive) and 6.99% (inactive) and 15.6% (inactive) | inhibition ([14]; cisplatin combo, at 5 µM): 82.3% and 73.1% and 75.9% | inhibition [14, 47]: -8.83% and -28.2% and -20.8% | inhibition [14, 25]: 55.7% and 30% and 38.3% | inhibition ([14]; single agent, at 5 µM): 22.6% and 40.2% and 40.4% | inhibition ([15]; at 0.5 µM): 78.9% (inactive) and 88.5% (active) and 81.8% (active) | inhibition [15, 22]: 91% and 95% and 93.8% | inhibition [15, 23]: 72.9% and 85.2% and 75.9% | inhibition ([15]; single agent, at 0.05 µM): 35.3% and 52% and 56.4% | inhibition ([15]; single agent, at 5 µM): 99.6% and 99.9% and 99.7%
